# Laboratory results reported in publication PMC7862700, “An all-to-all approach to the identification of sequence-specific readers for epigenetic DNA modifications on cytosine”.
# What was measured:
# Assay in all cases: DAPPL (digital affinity profiling via proximity ligation, sequencing); 10 mM Tris-HCl pH 7.5, 50 mM NaCl, 1 mM DTT, 4% glycerol, room temperature, 30 min; GST-TFs on glutathione beads, 16-mer random dsDNA library, 0.1% formaldehyde crosslink after washing; high values mean tight binding
# FLI1 = biological target: T1, FLI1 (Homo sapiens, UniProt Q01543 1-452); conditions: protein: recombinant; tags: N-terminal GST; dsDNA, one strand shown
# T1 sequence: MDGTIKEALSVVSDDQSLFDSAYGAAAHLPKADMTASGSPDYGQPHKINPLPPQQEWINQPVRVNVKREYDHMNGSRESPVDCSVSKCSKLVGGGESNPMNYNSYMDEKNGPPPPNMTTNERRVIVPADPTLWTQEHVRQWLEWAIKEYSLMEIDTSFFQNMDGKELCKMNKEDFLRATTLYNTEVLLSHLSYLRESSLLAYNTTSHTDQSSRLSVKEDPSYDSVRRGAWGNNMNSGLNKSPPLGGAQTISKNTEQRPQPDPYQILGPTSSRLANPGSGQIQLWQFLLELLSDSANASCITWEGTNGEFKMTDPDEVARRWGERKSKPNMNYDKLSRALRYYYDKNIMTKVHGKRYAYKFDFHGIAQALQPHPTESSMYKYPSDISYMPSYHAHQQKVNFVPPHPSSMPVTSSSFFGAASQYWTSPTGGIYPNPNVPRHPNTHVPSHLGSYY
# Summary of the method: (§1)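 GST fusions of human transcription factors were expressed in yeast and captured with glutathione beads. Once given DNA barcodes and pooled alongside a tag-only sample, they were incubated for 30 min at room temperature with 200 nmole of a random double-stranded 16-mer DNA library in Tris/NaCl/DTT/glycerol buffer, then washed, crosslinked (0.1% formaldehyde), proximity-ligated, PCR-amplified and sequenced on an Illumina NextSeq500. The binding signal of each hexamer is its read frequency for a factor divided by its frequency for the tag-only sample.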
# ELK1 = biological target: T2, ELK1 (Homo sapiens, UniProt P19419 1-428); conditions: protein: recombinant; tags: N-terminal GST; dsDNA, one strand shown
# T2 sequence: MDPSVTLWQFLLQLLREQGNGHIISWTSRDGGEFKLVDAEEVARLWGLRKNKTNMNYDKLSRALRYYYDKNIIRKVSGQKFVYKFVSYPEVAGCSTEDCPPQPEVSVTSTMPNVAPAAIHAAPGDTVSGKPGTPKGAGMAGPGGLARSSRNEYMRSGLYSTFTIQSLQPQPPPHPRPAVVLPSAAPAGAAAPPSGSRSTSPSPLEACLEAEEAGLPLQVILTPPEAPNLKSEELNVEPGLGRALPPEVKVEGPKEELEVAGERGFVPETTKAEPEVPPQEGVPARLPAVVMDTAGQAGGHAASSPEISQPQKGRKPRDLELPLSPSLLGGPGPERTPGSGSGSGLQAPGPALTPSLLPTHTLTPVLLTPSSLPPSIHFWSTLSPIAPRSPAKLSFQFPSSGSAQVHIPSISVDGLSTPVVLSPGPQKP
# Summary of the method: as §1
# GABPA = biological target: T3, GABPA (Homo sapiens, UniProt Q06546 1-454); conditions: protein: recombinant; tags: N-terminal GST; dsDNA, one strand shown
# T3 sequence: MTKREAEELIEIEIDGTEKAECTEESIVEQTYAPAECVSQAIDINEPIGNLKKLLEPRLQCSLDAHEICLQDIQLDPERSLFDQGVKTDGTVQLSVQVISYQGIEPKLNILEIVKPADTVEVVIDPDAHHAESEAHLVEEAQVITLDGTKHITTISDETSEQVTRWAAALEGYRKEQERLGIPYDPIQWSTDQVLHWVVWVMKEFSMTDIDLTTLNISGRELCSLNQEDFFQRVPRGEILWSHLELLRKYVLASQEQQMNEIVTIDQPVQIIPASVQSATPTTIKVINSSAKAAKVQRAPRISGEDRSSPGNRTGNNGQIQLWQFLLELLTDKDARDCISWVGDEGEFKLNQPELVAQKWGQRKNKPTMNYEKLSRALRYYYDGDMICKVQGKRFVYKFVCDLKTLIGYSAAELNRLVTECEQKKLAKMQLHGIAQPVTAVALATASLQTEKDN
# Summary of the method: as §1
# ERG = biological target: T4, ERG (Homo sapiens, UniProt P11308 1-479); conditions: protein: recombinant; tags: N-terminal GST; dsDNA, one strand shown
# T4 sequence: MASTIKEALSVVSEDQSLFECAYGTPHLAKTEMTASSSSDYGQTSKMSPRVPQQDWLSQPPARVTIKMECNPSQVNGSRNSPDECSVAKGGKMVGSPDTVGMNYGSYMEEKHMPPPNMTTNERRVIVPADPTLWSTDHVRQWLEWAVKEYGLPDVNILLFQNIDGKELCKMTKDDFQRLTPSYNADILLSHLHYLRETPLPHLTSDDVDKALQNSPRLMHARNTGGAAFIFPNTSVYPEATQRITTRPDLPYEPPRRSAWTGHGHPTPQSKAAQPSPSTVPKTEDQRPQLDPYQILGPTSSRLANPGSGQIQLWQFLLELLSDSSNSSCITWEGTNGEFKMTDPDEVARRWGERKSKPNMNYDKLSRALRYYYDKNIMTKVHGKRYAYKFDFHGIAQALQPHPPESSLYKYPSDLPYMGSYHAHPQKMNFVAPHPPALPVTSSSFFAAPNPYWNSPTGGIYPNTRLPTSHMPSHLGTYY
# Summary of the method: as §1
# ELF1 = ELF1 (Homo sapiens, UniProt P32519 1-619); conditions: protein: recombinant; tags: N-terminal GST; dsDNA, one strand shown
# Sequence of ELF1 (P32519 whole entry): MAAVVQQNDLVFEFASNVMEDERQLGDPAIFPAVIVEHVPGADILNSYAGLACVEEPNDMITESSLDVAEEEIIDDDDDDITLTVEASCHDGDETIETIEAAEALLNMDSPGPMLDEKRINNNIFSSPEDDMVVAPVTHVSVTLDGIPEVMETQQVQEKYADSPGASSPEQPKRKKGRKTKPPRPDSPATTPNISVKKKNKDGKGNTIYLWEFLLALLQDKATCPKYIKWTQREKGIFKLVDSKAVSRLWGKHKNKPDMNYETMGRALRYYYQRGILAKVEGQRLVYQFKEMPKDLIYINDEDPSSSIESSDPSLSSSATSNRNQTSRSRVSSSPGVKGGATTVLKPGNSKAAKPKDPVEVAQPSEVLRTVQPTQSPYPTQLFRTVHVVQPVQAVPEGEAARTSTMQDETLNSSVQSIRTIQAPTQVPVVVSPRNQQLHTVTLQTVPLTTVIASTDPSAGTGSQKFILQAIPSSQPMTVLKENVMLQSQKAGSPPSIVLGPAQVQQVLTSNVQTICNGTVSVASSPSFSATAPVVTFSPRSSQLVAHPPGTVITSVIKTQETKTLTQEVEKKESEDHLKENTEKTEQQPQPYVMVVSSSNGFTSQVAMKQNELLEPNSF
# Summary of the method: as §1
# EHF = biological target: T5, EHF (Homo sapiens, UniProt Q9NZC4 1-300); conditions: protein: recombinant; tags: N-terminal GST; dsDNA, one strand shown
# T5 sequence: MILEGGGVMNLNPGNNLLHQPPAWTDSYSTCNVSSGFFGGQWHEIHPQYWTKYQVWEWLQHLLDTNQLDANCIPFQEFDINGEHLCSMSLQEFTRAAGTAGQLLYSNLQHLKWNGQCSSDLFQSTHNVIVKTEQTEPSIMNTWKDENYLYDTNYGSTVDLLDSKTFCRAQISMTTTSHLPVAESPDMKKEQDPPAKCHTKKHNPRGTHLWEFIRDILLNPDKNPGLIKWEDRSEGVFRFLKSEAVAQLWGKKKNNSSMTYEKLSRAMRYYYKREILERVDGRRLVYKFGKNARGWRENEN
# Summary of the method: as §1
# SPI1 = SPI1 (Homo sapiens, UniProt P17947 1-270); conditions: protein: recombinant; tags: N-terminal GST; dsDNA, one strand shown
# Summary of the method: as §1
# SPIB = SPIB (Homo sapiens, UniProt Q01892 1-262); conditions: protein: recombinant; tags: N-terminal GST; dsDNA, one strand shown
# Sequence of SPIB (Q01892 whole entry): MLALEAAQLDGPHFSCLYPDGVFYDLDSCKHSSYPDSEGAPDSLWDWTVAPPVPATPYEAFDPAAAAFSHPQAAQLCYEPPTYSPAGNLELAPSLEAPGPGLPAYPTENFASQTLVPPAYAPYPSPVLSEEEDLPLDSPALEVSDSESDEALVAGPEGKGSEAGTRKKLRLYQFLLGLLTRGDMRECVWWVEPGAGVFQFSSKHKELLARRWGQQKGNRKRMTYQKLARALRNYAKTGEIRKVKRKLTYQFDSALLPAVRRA
# Summary of the method: as §1
# ELK3 = biological target: T6, ELK3 (Homo sapiens, UniProt P41970 1-407); conditions: protein: recombinant; tags: N-terminal GST; dsDNA, one strand shown
# T6 sequence: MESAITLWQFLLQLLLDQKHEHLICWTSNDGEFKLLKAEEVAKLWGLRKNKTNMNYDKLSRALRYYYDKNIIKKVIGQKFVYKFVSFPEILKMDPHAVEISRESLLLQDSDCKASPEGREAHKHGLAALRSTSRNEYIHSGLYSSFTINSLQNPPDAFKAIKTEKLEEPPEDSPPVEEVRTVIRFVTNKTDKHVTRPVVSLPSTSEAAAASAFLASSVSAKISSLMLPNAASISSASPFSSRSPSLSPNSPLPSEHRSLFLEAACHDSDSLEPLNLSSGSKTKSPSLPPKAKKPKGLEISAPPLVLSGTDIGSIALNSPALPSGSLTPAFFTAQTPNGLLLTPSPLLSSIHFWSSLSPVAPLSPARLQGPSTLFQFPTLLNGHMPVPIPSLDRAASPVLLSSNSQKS
# Summary of the method: as §1
# FEV = biological target: T7, FEV (Homo sapiens, UniProt Q99581 1-238); conditions: protein: recombinant; tags: N-terminal GST; dsDNA, one strand shown
# T7 sequence: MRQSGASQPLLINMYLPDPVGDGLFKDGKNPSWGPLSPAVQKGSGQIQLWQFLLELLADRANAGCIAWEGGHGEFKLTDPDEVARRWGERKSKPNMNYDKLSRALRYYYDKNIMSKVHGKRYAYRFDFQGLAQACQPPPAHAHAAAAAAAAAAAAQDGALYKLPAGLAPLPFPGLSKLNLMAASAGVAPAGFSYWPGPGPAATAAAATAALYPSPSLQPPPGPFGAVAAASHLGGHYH
# Summary of the method: as §1
# ETV5 = ETV5 (Homo sapiens, UniProt P41161 1-510); conditions: protein: recombinant; tags: N-terminal GST; dsDNA, one strand shown
# Sequence of ETV5 (P41161 whole entry): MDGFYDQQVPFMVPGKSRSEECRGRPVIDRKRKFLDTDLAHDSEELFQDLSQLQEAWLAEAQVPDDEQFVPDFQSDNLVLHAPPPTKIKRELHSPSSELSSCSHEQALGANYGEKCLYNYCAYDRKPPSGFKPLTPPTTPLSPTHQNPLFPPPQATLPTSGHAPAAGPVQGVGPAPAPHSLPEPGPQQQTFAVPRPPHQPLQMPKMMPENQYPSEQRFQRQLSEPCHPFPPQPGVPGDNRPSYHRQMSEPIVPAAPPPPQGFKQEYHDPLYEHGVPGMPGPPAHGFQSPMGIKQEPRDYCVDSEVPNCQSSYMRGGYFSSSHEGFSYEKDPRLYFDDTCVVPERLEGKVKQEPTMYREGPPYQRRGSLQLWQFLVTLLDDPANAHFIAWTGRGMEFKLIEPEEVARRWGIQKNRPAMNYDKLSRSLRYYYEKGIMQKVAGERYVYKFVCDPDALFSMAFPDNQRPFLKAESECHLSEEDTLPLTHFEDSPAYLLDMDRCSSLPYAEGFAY
# Summary of the method: as §1
# HSF1 = HSF1 (Homo sapiens, UniProt Q00613 1-529); conditions: protein: recombinant; tags: N-terminal GST; chain copies: 3; dsDNA, one strand shown
# Sequence of HSF1 (Q00613 whole entry): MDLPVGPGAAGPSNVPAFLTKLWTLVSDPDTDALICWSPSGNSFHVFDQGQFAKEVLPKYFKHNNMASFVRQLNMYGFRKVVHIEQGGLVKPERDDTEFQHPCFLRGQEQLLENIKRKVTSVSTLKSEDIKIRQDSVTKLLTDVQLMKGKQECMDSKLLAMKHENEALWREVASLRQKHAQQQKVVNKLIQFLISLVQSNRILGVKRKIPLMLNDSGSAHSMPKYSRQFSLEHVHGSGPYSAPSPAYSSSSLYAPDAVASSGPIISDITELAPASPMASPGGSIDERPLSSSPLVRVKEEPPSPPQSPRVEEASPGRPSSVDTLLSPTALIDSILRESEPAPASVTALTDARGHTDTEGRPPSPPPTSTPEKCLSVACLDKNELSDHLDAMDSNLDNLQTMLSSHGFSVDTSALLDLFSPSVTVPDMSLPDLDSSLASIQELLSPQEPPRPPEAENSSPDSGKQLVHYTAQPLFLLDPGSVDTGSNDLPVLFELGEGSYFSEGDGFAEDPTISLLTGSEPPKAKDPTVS
# Summary of the method: as §1
# SPIC = biological target: T8, SPIC (Homo sapiens, UniProt Q8N5J4 1-248); conditions: protein: recombinant; tags: N-terminal GST; dsDNA, one strand shown
# T8 sequence: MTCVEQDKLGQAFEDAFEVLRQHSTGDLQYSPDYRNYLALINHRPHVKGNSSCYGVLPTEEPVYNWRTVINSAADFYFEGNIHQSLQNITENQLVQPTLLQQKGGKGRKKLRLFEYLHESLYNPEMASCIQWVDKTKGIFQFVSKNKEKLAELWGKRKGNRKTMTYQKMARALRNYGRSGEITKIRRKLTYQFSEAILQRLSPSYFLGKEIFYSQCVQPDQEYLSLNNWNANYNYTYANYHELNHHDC
# Summary of the method: as §1
# ELF4 = ELF4 (Homo sapiens, UniProt Q99607 1-663); conditions: protein: recombinant; tags: N-terminal GST; dsDNA, one strand shown
# Sequence of ELF4 (Q99607 whole entry): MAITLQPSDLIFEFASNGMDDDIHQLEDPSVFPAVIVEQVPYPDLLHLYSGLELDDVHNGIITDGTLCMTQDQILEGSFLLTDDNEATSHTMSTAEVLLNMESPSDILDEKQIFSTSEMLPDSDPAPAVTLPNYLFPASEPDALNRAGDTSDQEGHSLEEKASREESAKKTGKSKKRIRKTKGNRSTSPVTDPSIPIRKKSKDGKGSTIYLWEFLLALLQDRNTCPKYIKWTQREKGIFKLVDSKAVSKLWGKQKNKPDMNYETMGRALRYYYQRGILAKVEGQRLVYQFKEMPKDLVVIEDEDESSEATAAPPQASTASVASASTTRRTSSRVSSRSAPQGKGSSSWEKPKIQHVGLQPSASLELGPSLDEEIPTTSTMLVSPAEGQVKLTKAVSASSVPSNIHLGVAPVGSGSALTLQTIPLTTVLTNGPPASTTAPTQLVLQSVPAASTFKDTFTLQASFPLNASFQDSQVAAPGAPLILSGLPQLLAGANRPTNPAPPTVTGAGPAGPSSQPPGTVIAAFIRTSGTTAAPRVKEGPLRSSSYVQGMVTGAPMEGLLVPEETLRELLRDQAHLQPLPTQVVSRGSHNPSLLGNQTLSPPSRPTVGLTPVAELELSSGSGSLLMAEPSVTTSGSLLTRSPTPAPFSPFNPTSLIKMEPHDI
# Summary of the method: as §1
# ELK4 = biological target: T9, ELK4 (Homo sapiens, UniProt P28324-2 1-405); conditions: protein: recombinant; tags: N-terminal GST; dsDNA, one strand shown
# T9 sequence: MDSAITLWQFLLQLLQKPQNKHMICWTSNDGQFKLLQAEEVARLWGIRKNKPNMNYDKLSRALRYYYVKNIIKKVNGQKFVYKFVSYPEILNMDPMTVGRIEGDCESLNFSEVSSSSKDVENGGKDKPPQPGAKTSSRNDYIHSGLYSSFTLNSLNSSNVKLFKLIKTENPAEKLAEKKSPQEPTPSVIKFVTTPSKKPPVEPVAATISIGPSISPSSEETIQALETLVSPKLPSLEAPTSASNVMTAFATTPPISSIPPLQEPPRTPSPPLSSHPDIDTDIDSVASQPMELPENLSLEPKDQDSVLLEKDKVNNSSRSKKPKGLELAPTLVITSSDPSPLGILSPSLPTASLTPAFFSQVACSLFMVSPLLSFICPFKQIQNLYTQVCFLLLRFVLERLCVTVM
# Summary of the method: as §1
# ETV2 = biological target: T10, ETV2 (Homo sapiens, UniProt O00321 1-342); conditions: protein: recombinant; tags: N-terminal GST; dsDNA, one strand shown
# T10 sequence: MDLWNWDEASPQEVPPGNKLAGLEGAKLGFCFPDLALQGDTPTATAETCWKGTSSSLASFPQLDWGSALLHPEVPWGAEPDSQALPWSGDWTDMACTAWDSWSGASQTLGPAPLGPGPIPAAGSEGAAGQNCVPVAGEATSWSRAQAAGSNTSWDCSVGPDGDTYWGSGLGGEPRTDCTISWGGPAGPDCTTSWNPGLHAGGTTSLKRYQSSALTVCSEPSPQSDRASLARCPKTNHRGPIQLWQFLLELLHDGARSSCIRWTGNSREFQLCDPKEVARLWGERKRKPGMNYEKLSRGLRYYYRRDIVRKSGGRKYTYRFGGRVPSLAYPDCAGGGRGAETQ
# Summary of the method: as §1
# ELF3 = biological target: T11, ELF3 (Homo sapiens, UniProt P78545 1-371); conditions: protein: recombinant; tags: N-terminal GST; dsDNA, one strand shown
# T11 sequence: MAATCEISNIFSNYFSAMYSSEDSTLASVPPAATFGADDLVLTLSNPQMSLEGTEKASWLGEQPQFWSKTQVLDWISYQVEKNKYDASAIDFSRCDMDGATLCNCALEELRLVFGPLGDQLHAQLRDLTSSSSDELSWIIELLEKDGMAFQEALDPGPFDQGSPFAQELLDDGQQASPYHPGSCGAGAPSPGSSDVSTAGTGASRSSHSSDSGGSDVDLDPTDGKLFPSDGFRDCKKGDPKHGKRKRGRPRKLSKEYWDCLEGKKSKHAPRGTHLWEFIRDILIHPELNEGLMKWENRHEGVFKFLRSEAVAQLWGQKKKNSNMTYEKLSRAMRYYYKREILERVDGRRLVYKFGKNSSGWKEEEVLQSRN
# Summary of the method: as §1
# CRX = CRX (Homo sapiens, UniProt O43186 1-299); conditions: protein: recombinant; tags: N-terminal GST; dsDNA, one strand shown
# Sequence of CRX (O43186 whole entry): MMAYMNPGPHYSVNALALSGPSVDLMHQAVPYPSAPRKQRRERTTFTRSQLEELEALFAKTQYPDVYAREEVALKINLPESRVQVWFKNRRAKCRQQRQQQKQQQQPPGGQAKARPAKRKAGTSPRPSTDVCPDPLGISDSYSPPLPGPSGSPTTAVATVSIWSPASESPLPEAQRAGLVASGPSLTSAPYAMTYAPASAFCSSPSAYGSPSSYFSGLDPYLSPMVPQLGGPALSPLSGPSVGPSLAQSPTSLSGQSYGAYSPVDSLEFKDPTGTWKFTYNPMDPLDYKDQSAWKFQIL
# Summary of the method: as §1
# ETV1 = ETV1 (Homo sapiens, UniProt P50549 1-477); conditions: protein: recombinant; tags: N-terminal GST; dsDNA, one strand shown
# Sequence of ETV1 (P50549 whole entry): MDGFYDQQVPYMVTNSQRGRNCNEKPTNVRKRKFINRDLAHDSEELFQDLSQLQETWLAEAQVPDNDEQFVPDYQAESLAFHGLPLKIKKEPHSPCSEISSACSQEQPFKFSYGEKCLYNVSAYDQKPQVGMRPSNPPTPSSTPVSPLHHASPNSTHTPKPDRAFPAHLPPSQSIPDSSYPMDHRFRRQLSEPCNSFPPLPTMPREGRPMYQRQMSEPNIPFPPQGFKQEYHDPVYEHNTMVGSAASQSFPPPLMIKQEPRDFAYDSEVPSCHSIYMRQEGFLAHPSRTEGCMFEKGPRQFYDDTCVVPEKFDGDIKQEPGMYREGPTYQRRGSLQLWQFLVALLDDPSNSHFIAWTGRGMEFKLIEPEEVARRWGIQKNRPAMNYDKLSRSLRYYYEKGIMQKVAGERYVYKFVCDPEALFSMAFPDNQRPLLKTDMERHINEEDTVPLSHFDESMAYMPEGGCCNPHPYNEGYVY
# Summary of the method: as §1
sequence,measurement,setting,value
TACTCG,binding signal,FLI1,"1.33 fold enrichment (6-mer frequency, TF over GST control)"
same,binding signal,ELK1,"1.29 fold enrichment (6-mer frequency, TF over GST control)"
same,binding signal,GABPA,"1.34 fold enrichment (6-mer frequency, TF over GST control)"
same,binding signal,ERG,"1.14 fold enrichment (6-mer frequency, TF over GST control)"
same,binding signal,ELF1,"1.34 fold enrichment (6-mer frequency, TF over GST control)"
same,binding signal,EHF,"1.16 fold enrichment (6-mer frequency, TF over GST control)"
same,binding signal,SPI1,"1.22 fold enrichment (6-mer frequency, TF over GST control)"
same,binding signal,SPIB,"1.18 fold enrichment (6-mer frequency, TF over GST control)"
same,binding signal,ELK3,"1.22 fold enrichment (6-mer frequency, TF over GST control)"
same,binding signal,FEV,"1.23 fold enrichment (6-mer frequency, TF over GST control)"
same,binding signal,ETV5,"1.28 fold enrichment (6-mer frequency, TF over GST control)"
same,binding signal,HSF1,"1.72 fold enrichment (6-mer frequency, TF over GST control)"
same,binding signal,SPIC,"1.25 fold enrichment (6-mer frequency, TF over GST control)"
same,binding signal,ELF4,"1.22 fold enrichment (6-mer frequency, TF over GST control)"
same,binding signal,ELK4,"1.3 fold enrichment (6-mer frequency, TF over GST control)"
same,binding signal,ETV2,"1.19 fold enrichment (6-mer frequency, TF over GST control)"
same,binding signal,ELF3,"1.29 fold enrichment (6-mer frequency, TF over GST control)"
same,binding signal,CRX,"1.38 fold enrichment (6-mer frequency, TF over GST control)"
same,binding signal,ETV1,"1.26 fold enrichment (6-mer frequency, TF over GST control)"
